In PubChem BioAssay (NCATS) one finds outcome and Potency data, which are given here for eleven molecules.

Experiment [1] concerns the target ATP-dependent 6-phosphofructokinase (Trypanosoma brucei brucei) (UniProt O15648). The experiment in a line: qHTS Assay to Find Inhibitors of T. brucei phosphofructokinase: hit validation (AID 492961).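 Also: luminescence reports ADP formed as PFK phosphorylates fructose-6-phosphate with ATP.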 The method, boiled down: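 Percent activity derived from corrected luminescence, normalized between 0x and 1x enzyme controls, then fitted to concentration-response curves. Conditions: 1.25 nM PFK, 0.1 mM ATP, 0.5 mM F6P, 45 min RT.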
In general terms: Quantitative high-throughput screening tests each substance at several concentrations.

Experiment [2] in a line: S16 Schwann cell PMP22 intronic element firefly luciferase assay (AID 624032). Also: nearly all actives have a fitted effect of over 30% in size. Also: potency is read from the fitted curve at half-maximal effect. The method, boiled down: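 Rat S16 Schwann cells stably carrying a PMP22 intronic element-driven Fluc reporter were seeded overnight, then exposed to compounds for 24 h at 37 °C. Luminescence was normalized to PTC124 (positive control) and DMSO (0% activity).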
A further experiment has as its system 3D7. The experiment is described as follows: qHTS profiling for inhibitors of Plasmodium falciparum proliferation (AID 504749). Also: nearly all actives have a fitted effect of over 60% in size. Also: potency is read from the fitted curve at half-maximal effect. The note with it: P. falciparum in erythrocytes, SYBR Green DNA, 72 h; series mostly up to 28.7 µM. The method, boiled down:
(§1)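 Parasite proliferation within erythrocytes, 72 h exposure. Endpoint: SYBR Green I fluorescence after overnight lysis at room temperature. Controls: 0.29 uM artemisinin, DMSO.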

A further experiment concerns CP185. Described as above. To be noted: P. falciparum in erythrocytes, SYBR Green DNA, 72 h; series mostly up to 28.7 µM. The method, boiled down: as §1
The test system of the next experiment is CP252. The experiment is described as above. The note with it: P. falciparum in erythrocytes, SYBR Green DNA, 72 h; series mostly up to 28.7 µM. The method, boiled down:
as §1

The next experiment has as its system CP268. Described as above. The note with it: P. falciparum in erythrocytes, SYBR Green DNA, 72 h; series mostly up to 28.7 µM. The method, boiled down:
as §1

The subject of a further experiment is DIV14. The experiment is described as above. To be noted: P. falciparum in erythrocytes, SYBR Green DNA, 72 h; series mostly up to 28.7 µM. The method, boiled down:
as §1

The subject of another experiment is FAB9. The description is as above. The note with it: P. falciparum in erythrocytes, SYBR Green DNA, 72 h; series mostly up to 28.7 µM. The procedure, abridged: as §1
The next experiment has as its system HB3. Described as above. To be noted: P. falciparum in erythrocytes, SYBR Green DNA, 72 h; series mostly up to 28.7 µM. The procedure, abridged:
as §1

The subject of a further experiment is PAD. Described as above. The note with it: P. falciparum in erythrocytes, SYBR Green DNA, 72 h; series mostly up to 28.7 µM. The procedure, abridged:
as §1

For another experiment, the system named is PC49. The description is as above. The note with it: P. falciparum in erythrocytes, SYBR Green DNA, 72 h; series mostly up to 28.7 µM. The procedure, abridged:
as §1

Experiment [3] can be described thus: MultiTox-Fluor Cytotoxicity Assay - LYMP1-001 - Live Cells (AID 947).
Experiment [4] can be described thus: MultiTox-Fluor Cytotoxicity Assay - LYMP1-002 - Dead Cells (AID 960). Also: nearly all actives have a fitted effect of over 60% in size. The procedure, abridged:
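LYMP1-002 cells 2500/well; 5 hr 37 C pre-incubation; compound 16 hr 37 C; MultiTox-Fluor reagent 60 min RT; dead-cell fluor Ex/Em 485/520. Norm. to DMSO (0%) vs 15 uM tetraoctylammonium bromide (100%); Hill AC50.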

Experiment [5] deals with Vitamin D3 receptor (Homo sapiens) (UniProt P11473). The experiment in a line: qHTS assay for small molecule agonists of vitamin D receptor signaling (AID 588543; calls by dose curve). The method, boiled down: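 qHTS in agonist mode: compound titrations stimulate a VDR-driven β-lactamase reporter in HEK293T cells over 16 h at 37 °C. Response normalized to 50 nM 1α,25-dihydroxyvitamin D3 = 100%, DMSO = 0%; Hill fitting gives EC50 and maximal response.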

Experiment [6] in a line: qHTS assay for small molecule disruptors of the mitochondrial membrane potential - 5 hr assay (AID 651755; calls by dose curve; also: nearly all actives have a fitted effect of over 40% in size; also: potency is read from the fitted curve at half-maximal effect). The procedure, abridged:
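HepG2 cells, attached overnight at 37C, were exposed to compound or DMSO for 5 hr at 37C, 5% CO2. Mito-MPS dye was then added for 30 min, and fluorescence read at 490/535 nm (monomers) and 540/590 nm (aggregates).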

The target in experiment [7] is Tumor necrosis factor (Homo sapiens) (UniProt P01375). The experiment is described as follows: qHTS assay to identify small molecules that stimulate Tumor Necrosis Factor-alpha (TNF-alpha) secretion (AID 651757; active = well fitted curve in the direction sought with a large enough effect in the signal ratio; the % refers to the signal ratio). The procedure, abridged:
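Read-out is HTRF, a TR-FRET sandwich of cryptate- and XL665-labeled anti-TNF-alpha antibodies detecting cytokine secreted by THP-1 cells. Cells had been incubated with test compounds at 37 C for 17 hrs beforehand.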

Another experiment deals with CP201. The experiment is described as follows: qHTS profiling for inhibitors of Plasmodium falciparum proliferation (AID 504749). Also: nearly all actives have a fitted effect of over 60% in size. Also: potency is read from the fitted curve at half-maximal effect. To be noted: P. falciparum in erythrocytes, SYBR Green DNA, 72 h; series mostly up to 28.7 µM. The procedure, abridged: as §1
For another experiment, the system named is CP297. The experiment is described as above. To be noted: P. falciparum in erythrocytes, SYBR Green DNA, 72 h; series mostly up to 28.7 µM. The procedure, abridged:
as §1

A further experiment relates to DIV30. The description is as above. To be noted: P. falciparum in erythrocytes, SYBR Green DNA, 72 h; series mostly up to 28.7 µM. The method, boiled down: as §1
The next experiment relates to PC26. The experiment is described as above. To be noted: P. falciparum in erythrocytes, SYBR Green DNA, 72 h; series mostly up to 28.7 µM. The procedure, abridged:
as §1

Inconclusive results are not listed. Active and inactive are the calls of the source. Unless noted, calls follow the shape of the dose curve; as a rule, active = well fitted curve in the direction sought with a large enough effect; inconclusive = small, poorly fitted or top-dose-only effect, or another doubt; inactive = no such curve, though single readings can be large; an effect the other way counts as inactive or inconclusive.

ATP-dependent 6-phosphofructokinase (Trypanosoma brucei brucei), sequence (O15648 whole entry, looked up): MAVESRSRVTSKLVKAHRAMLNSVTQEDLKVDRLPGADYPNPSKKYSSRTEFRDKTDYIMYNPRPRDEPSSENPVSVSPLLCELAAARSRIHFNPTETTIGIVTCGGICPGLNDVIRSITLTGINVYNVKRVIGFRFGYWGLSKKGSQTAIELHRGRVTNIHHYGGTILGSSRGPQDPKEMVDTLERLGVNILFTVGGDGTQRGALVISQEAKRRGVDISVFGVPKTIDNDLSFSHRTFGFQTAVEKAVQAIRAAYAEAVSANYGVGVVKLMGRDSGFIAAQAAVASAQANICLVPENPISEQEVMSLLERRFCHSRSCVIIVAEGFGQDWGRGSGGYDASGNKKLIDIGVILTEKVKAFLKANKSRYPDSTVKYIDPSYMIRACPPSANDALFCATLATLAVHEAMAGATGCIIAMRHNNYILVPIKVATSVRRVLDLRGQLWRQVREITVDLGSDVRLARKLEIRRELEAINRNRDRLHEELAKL
Vitamin D3 receptor (Homo sapiens), sequence (P11473 whole entry, looked up): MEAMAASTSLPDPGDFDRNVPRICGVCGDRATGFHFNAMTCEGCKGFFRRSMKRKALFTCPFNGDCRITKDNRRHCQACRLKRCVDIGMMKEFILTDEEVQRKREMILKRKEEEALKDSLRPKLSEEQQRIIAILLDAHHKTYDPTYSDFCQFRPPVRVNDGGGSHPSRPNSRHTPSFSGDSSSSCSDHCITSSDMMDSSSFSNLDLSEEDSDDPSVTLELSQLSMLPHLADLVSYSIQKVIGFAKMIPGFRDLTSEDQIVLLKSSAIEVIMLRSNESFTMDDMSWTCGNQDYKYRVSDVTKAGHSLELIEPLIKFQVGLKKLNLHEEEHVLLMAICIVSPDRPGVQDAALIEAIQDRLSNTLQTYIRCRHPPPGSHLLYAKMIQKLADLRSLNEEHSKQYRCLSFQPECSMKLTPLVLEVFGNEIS
Tumor necrosis factor (Homo sapiens), sequence (P01375 whole entry, looked up): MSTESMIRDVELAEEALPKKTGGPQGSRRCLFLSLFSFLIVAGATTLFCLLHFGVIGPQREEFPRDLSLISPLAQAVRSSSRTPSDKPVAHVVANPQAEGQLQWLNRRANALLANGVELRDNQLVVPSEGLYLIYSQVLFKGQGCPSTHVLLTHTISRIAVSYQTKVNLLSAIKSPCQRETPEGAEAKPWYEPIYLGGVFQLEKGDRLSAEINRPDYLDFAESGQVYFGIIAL

Regarding `CO[C@@H]1[C@@H](OC2OC(C)C(OC3CC(C)(O)C(OC(=O)CC(C)C)C(C)O3)C(N(C)C)C2O)[C@@H](CC=O)C[C@@H](C)C(=O)/C=C\C2O[C@H]2C[C@@H](C)OC(=O)C[C@H]1OC(C)=O` (stereo not given in full), in [1], the outcome was inactive. Moreover, the Potency in [2] was 5.73 µM (active); in the experiment with 3D7 it was 11.2 µM (active); with CP185, 7.94 µM (active); in the experiment on CP252, 5.01 µM (active); in the experiment on CP268, 8.49 µM (active); with DIV14 it was 12 µM (active). Besides, the Potency with HB3 and in the experiment on PAD was 11.2 µM (active) each time. Also, the Potency entry with FAB9 and in the experiment with PC49 was “inactive” throughout.

In the case of `O=C1CCc2ccccc2O1`, the Potency result in experiment [3], in experiment [4] and in experiment [6] was “inactive” each time. The molecule was called inactive in experiment [5] and in experiment [7].

`CO/N=C(/C(=O)N[C@@H]1C(=O)N2C(C(=O)O)=CCS[C@H]12)c1csc(N)n1`: the Potency entry (in experiment [2]; in the experiment on 3D7; in the experiment on CP185; in the experiment with CP201; in the experiment with CP252; in the experiment with CP268) was “inactive” each time. For the same molecule, the Potency entry in the experiment on CP297, with DIV30, in the experiment with FAB9, in the experiment with HB3, with PAD and in the experiment on PC26 was “inactive” each time. Also, the Potency entry in the experiment with PC49 is “inactive”.

`C/C=C\c1ccc(OC)cc1`: the Potency result (in experiment [3]; in [4]; in experiment [2]; in the experiment with 3D7; in the experiment with CP185; in the experiment with CP201) was “inactive” in each case. Further, the Potency result in the experiment on CP252, in the experiment on CP268, in the experiment on CP297, in the experiment with DIV14, with DIV30 and in the experiment with FAB9 was “inactive” throughout. The Potency result with HB3, in the experiment with PAD, in the experiment with PC26 and in the experiment on PC49 was “inactive” in each case. Further, the call in [1] and in [7] was inactive.

For the molecule `Cc1cccc([N+](=O)[O-])c1C`, the Potency entry in experiment [3], in experiment [4] and in experiment [6] was “inactive” throughout. Further, the molecule was called inactive in experiment [5] and in experiment [7].

`CN1CC[C@H](CN2c3ccccc3Sc3ccccc32)C1`: the result in experiment [1] was inactive. Moreover, the Potency is 32.2 µM (active) in [2]; 11.2 µM (active) with CP252; 15.1 µM (active) with CP268; 6.75 µM (active) in the experiment on CP297; 4.26 µM (active) in the experiment on DIV14; 13.5 µM (active) in the experiment with DIV30. For the same molecule, the Potency in the experiment with PAD is 8.91 µM (active); with PC26 it was 13.5 µM (active).

`O[C@@H]([C@H](O)[C@@H](O)CBr)[C@@H](O)CBr`: the Potency entry in [3], in experiment [4] and in [6] was “inactive” each time. The molecule was classed as inactive in experiment [5] and in experiment [7].

As to `CC1(C)CC(N=C=O)CC(C)(CN=C=O)C1` (stereo not given), the Potency entry in [3] and in experiment [6] was “inactive” in each case. Also, the result in [5] and in [7] was inactive.

Turning to `CCC(O)OC(O)CC` (stereo not given), the Potency result in experiment [3], in [4] and in [6] was “inactive” in each case. Further, the call in [5] and in experiment [7] was inactive.

As to `O=C1c2ccccc2C(=O)C1c1ccc2ccccc2n1`, the Potency result in experiment [3] and in experiment [4] was “inactive” throughout. In addition, the result in experiment [5] was inactive. In addition, the Potency in [6] is 1.68 µM (active).

Turning to `NC1=NC(S)C2N=CN=C2N1` (stereo not given), the outcome in experiment [1] and in experiment [5] was inactive. In addition, the Potency in [2] is 1.44 µM (active). Moreover, the Potency result (in experiment [6]; in the experiment on 3D7; in the experiment on CP185; in the experiment on CP201; in the experiment with CP268; in the experiment on CP297) was “inactive” each time. For the same molecule, the Potency result with DIV14, in the experiment with DIV30, in the experiment with FAB9, in the experiment with HB3, in the experiment on PAD and with PC26 was “inactive” each time. The Potency result with PC49 was “inactive”.
